The record followed here is PubChem BioAssay AID1445 (SRMLSC, 2008).

Among all 220,000 compounds or so, about 910 (0.41%) were called active. What follows is part of a selection rich in actives, with near analogues and random picks from the rest. Potency and affinity values are given separately. Values without a mark were called inactive.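 Rule for the calls: active = primary inhibition above the hit cutoff, then over 50% inhibition at one or more dose response concentrations (cut at about 23% in these data, passing the limit was not always enough); inconclusive = conflicting primary data, or primary hits not chosen for dose response; inactive = low primary inhibition, or under 50% at every dose.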

The target in this assay is Aminopeptidase N (Plasmodium falciparum (isolate 3D7)) (UniProt O96935). Kind of assay: P. falciparum M1AAP inhibitors, biochemical, fluorogenic H-Leu-NHMec substrate, 1536-well (AID 1445).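 Note: plate controls were DMSO full reaction for no effect and no enzyme background for full effect.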 The note with it: recombinant M1AAP, H-Leu-NHMec fluorogenic kinetic assay; at 30 µM, hits give high values unless noted.
Sequence of Aminopeptidase N (Plasmodium falciparum (isolate 3D7)) (O96935 whole entry, looked up): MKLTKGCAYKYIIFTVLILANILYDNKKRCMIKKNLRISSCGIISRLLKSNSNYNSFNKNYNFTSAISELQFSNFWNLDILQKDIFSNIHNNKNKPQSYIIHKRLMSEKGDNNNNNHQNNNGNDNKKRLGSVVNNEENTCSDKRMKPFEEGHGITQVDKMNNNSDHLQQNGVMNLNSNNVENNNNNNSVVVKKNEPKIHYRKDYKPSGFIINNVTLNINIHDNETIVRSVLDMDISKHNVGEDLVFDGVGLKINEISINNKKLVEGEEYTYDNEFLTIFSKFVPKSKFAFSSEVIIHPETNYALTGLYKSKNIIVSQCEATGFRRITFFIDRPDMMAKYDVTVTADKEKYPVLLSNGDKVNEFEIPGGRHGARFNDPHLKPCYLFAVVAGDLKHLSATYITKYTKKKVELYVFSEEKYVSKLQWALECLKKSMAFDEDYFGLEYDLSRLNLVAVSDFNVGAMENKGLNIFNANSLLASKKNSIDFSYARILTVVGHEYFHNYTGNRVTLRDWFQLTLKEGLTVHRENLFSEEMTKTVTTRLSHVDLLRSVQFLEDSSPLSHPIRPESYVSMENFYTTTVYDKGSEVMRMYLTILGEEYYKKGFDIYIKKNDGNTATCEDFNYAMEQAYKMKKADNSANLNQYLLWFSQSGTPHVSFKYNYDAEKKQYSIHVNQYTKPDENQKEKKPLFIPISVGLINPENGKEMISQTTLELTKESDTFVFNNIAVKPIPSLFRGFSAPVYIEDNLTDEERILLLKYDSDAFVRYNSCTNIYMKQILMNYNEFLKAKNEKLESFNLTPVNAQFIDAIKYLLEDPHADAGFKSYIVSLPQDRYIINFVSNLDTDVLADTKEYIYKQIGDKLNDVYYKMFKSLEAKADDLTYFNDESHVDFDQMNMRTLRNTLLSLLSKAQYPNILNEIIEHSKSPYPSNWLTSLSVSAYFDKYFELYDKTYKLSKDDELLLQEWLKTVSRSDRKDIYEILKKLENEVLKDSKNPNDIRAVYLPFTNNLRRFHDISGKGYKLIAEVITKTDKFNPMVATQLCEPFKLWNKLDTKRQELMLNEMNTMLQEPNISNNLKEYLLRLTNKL
One may read the inhibition as the change of the read-out against control, counted positive when it falls. In the case of `CCOC(=O)N1CCN(C(=O)CN2C(=O)COc3ccc(C(C)(C)C)cc32)CC1`, the inhibition is 2.47%.
With `CCN(CC)S(=O)(=O)c1cccc(-c2n[nH]c(=S)n2/N=C/c2ccc(OC)cc2)c1`, the inhibition was 13.1%.
In the case of `COC(=O)c1ccc(COc2ccc(/C=N/Nc3cccc(C(=O)O)c3)cc2)cc1` it was 5.29%; in that of `Cc1cccc(C)c1NC(=O)CSc1nnc(-c2ccco2)c(-c2ccco2)n1`, 17.6%.
In the case of `O=C(NC1CCN(C(=S)NCc2ccco2)CC1)c1ccc(F)cc1` it was 14.1%; in that of `O=C(c1cccnc1)N1CCN(c2ccccc2Cl)CC1`, -11.5%; in that of `CCn1c(NC(=O)c2ccccc2)c(-c2cccs2)c(=O)c2ccccc21`, 7.57%.
Consider `O=C(O)CSc1nnc(-c2ccccc2O)n1Cc1ccccc1`, for which the inhibition was 6.98%.
The result for `C=CCn1c(COc2ccccc2)nnc1SCC(=O)O` reads 0.9%; that for `COCCn1c(-c2ccco2)nc2nc3ccccc3nc21`, 22.9%.
With `CN1CCN(Cc2c(O)ccc3c(-c4ccccc4)cc(=O)oc23)CC1`, the inhibition was 20.2%.
Turning to `CCOc1ccc(NC(=O)c2ccccc2NC(=O)CN(C)CC(=O)Nc2ccc(C)cc2)cc1`, the inhibition is 1.3%.
Consider `O=C(NCc1ccccn1)C(=O)Nc1ccccc1`, for which the inhibition was 1.97%.
As for `COc1nc(N=C(N)N)nc2ccc(C)cc12`, the inhibition is 20.7%.
The result for `CN(C)/C=C(\C=O)c1onc(-c2ccccc2Cl)c1C#N` reads 6.68%; that for `CCOC(=O)c1ccc(C(=O)OCC)nc1`, -0.25%; that for `CCNc1c([N+](=O)[O-])c(=O)oc2ccccc12`, 7.91%.
Regarding `O=C(c1ccc2c(=O)n3c(nc2c1)CCCCC3)N1CCN(c2ccccc2)CC1`, the inhibition is 7.74%.
In the case of `CCN(Cc1ccccc1)C(=O)c1cc(COc2c(F)cccc2F)on1` it was 5%; in that of `CN(C)C1=NC(=O)/C(=C\c2ccccc2)S1`, 3.5%; in that of `CCCN(Cc1ccccc1)C(=S)Nc1ccc(C(C)=O)cc1`, 0.74%.
Take `COc1ccc(S(=O)(=O)N(C)C)cc1NCC(=O)Nc1ccc(Br)cc1F`: the inhibition is 7.15%.
In the case of `CN1c2ccsc2C(O)=C(C(=S)Nc2ccccc2)S1(=O)=O`, the inhibition was 7.91%.
For `COCCCN(C(=O)c1cc2c(s1)CCC2)c1c(N)n(Cc2ccccc2)c(=O)[nH]c1=O`, the inhibition is -2.38%.
In the case of `CNCc1ccccc1Sc1ccc(OC)cc1` it was -3.58%; in that of `O=C(Nc1ccc2c(c1)OCCO2)C1CCN(S(=O)(=O)c2ccc3c(c2)OCCO3)CC1`, 9.64%.
As to `CCOC(=O)Cn1c(=O)c2c(nc(N3CCOCC3)n2C)n(C)c1=O`, the inhibition was 0.98%.
The result for `CC(NC(=O)c1cc(-c2ccc3c(c2)OCO3)nc2ccccc12)C(C)(C)C` (stereo not given) reads 3.57%; that for `O=C(NNC(=O)c1ccccc1O)c1ccco1`, 5.04%; that for `CN1CCc2c(sc(NC(=O)c3ccc(S(=O)(=O)N4CCc5ccccc54)cc3)c2C(N)=O)C1`, 5.03%.
With `O=C(COC(=O)Cc1ccc(S(=O)(=O)N2CCOCC2)s1)NCCc1ccccc1`, the inhibition was 5.27%.
In the case of `O=C(O)c1cc(-c2ccco2)nc2cc3ccccc3cc12` it was 15.5%; in that of `O=C(NCc1ccccc1)C(c1ccc(F)cc1)N(Cc1ccc2c(c1)OCO2)C(=O)Cn1nnc(-c2cccs2)n1` (stereo not given), 1.31%.
In the case of `NC(=O)Cn1c(=O)n(CCc2ccccc2)c(=O)c2c3c(sc21)CCCC3` it was -0.91%; in that of `CCC1=NN2C(=N)/C(=C\c3ccc(SCc4ccco4)o3)C(=O)N=C2S1`, 7.98%.
The result for `COc1ccc(N=Cc2cc(Cc3ccccc3Cl)cc([N+](=O)[O-])c2O)cc1OC` reads 10.4%; that for `CCN1C(=O)c2ccc(C(=O)NCc3ccccc3)cc2C1=O`, 1.2%; that for `Cn1c(=O)c2cc(S(=O)(=O)Nc3cc(C(=O)O)cc(C(=O)O)c3)ccc2n(C)c1=O`, 2.45%.
`Cc1ccc(OCC(=O)Nc2ccccc2-c2ccccc2NC(=O)COc2ccc(C)cc2)cc1`: the inhibition was 3.53%.
As to `CC(=O)Nc1sc(C)c(C)c1C(=O)Nc1ccc(C)cc1`, the inhibition is 10.1%.
The result for `Cc1cc(CN(C)C(=O)CC2C(=O)NCCN2Cc2c(F)cccc2Cl)n[nH]1` (stereo not given) reads -2.19%.
In the case of `Cc1ccc(N(CC(=O)NC(C)(C)C)C(=O)CS(=O)CC(=O)Nc2ccc3c(c2)OCO3)cc1` (stereo not given) it was 8.92%; in that of `CCOC(=O)CNc1nc(Cl)nc(NC(C)(C)C)n1`, 5.43%; in that of `CC1(C)Cc2c(sc(/N=C/N3CCCCC3)c2C#N)C(C)(C)N1`, 6.45%.
As to `CC(C)CCNC(=O)NC(=O)COC(=O)C1=COCCO1`, the inhibition was -7.85%.
In the case of `CC(c1ccccc1)N1C(=O)c2ccccc2C1O` (stereo not given) it was 0.46%.
In the case of `CCOc1cc(/C=C2/NC(=O)N(Cc3ccccc3F)C2=O)ccc1O` it was 9.55%; in that of `COc1ccc(C=C2C(=O)c3ccccc3C2=O)cc1O`, 13.7%; in that of `CC(=O)c1sc(-c2ccccc2)cc1NS(=O)(=O)c1ccccc1`, -0.36%.
On to `CCOC(=O)c1cnc(Nc2nc3ccccc3o2)nc1C`, for which the inhibition is 0.38%.
As for `Cc1ccc(CSC2=Nc3ccccc3C3=NC(CC(=O)NCc4ccco4)C(=O)N23)cc1` (stereo not given), the inhibition is 25.5% (active).
The result for `CCOC(=O)C(Cc1c[nH]c2ccccc12)NC(=O)c1ccco1` (stereo not given) reads -3.49%; that for `C=CCn1c(O)c(N=NC(=O)OCC)c2ccccc21`, 12.7%; that for `Cc1nc(-c2ccccc2O)n(-c2ccccc2)n1`, 14.8%.
Take `CCOC(=O)c1c(-c2ccccc2)csc1N1C(=O)Nc2ccccc2N1O`: the inhibition is 17%.
In the case of `COc1cccc(-n2c(CN3CCN(Cc4ccccc4)CC3)nc3ccc([N+](=O)[O-])cc3c2=O)c1` it was 4.64%.
Consider `Cc1ccc(C(C(=O)NC2CCCCC2)N(C(=O)c2csnn2)C2CC2)o1` (stereo not given), for which the inhibition was 9.01%.
The result for `CCCC(=O)Nc1c(-c2cccs2)c(=O)c2ccccc2n1CC` reads 3.31%.
In the case of `O=C(NCCc1ccccc1)c1nc2c(nnn2Cc2ccccc2Cl)c(=O)[nH]1` it was -9.83%; in that of `O=C(Nc1ccc2c(c1)OCO2)C1CCN(S(=O)(=O)c2cccs2)CC1`, 3.56%.
Consider `Cc1c(Cl)cccc1N1C(=O)CC(NNC(=O)c2cccnc2)C1=O` (stereo not given), for which the inhibition is 8.09%.
On to `CC1CCc2c(sc3nc(CSc4n[nH]c(N)n4)[nH]c(=O)c23)C1` (stereo not given), for which the inhibition is -10.6%.
The result for `O=C(CN1C(=O)C2C3C=CC(C3)C2C1=O)Nc1ccc(C(=O)O)cc1` (stereo not given) reads 14.6%; that for `COCCCN1C(=O)c2[nH]nc(-c3cc(C)cc(C)c3O)c2C1c1ccc(O)c(OC)c1` (stereo not given), 6.71%.
Turning to `O=C(CCCCn1c(=O)[nH]c2ccsc2c1=O)NCC1CCCO1` (stereo not given), the inhibition is -2.47%.
In the case of `COc1ccccc1NC(=O)Cc1noc(CSc2nnc(C)n2C)n1` it was -2.44%.
In the case of `Cn1ncc2cc(NC(N)=S)ccc21` it was 5.67%; in that of `COc1ccc(S(=O)(=O)Nc2cc([N+](=O)[O-])ccc2OC)cc1`, 14.5%; in that of `COc1ccc(C(C(=O)NC(C)(C)C)N(Cc2cccs2)C(=O)CCC(=O)Nc2cc(C)on2)cc1` (stereo not given), -3.34%.
In the case of `COc1ccc(/C=C/C(=O)NC(=S)Nc2ccc(S(N)(=O)=O)cc2)cc1`, the inhibition is 9.42%.
Take `COc1cc(C(=S)N2CCOCC2)ccc1OC(=O)c1cc([N+](=O)[O-])cc([N+](=O)[O-])c1`: the inhibition was 4.71%.
In the case of `CCCCc1nc(NCc2ccccc2)c(C#N)c2c1COC(C)(C)C2` it was -3.84%; in that of `C=CCOc1ccc(C(=O)N(Cc2ccc(N(C)C)cc2)C2CCS(=O)(=O)C2)cc1` (stereo not given), 13%.
Regarding `CCC1=NN2C(=N)/C(=C/c3cc(C)n(Cc4ccccc4)c3C)C(=O)N=C2S1`, the inhibition is 1.28%.
In the case of `O=c1cc2oc3cc(O)c(O)cc3c(-c3ccccc3O)c-2cc1O` it was 13.8%; in that of `O=C(N/N=C/c1cc(Br)cc(Br)c1O)c1ccncc1`, 36.7%; in that of `C=CCc1c(C)nc2c(C)cccc2c1SC(=N)N`, 1.57%.
In the case of `CCN1C(=S)SC(=O)C1=C1C=C(C)N(Cc2ccco2)C(C)=C1`, the inhibition is 12.6%.
Regarding `COc1ccc(NC(=O)c2ccccc2NS(=O)(=O)c2ccc(C)cc2)c([N+](=O)[O-])c1`, the inhibition was 11.4%.
The result for `O=C(COC(=O)Cc1ccc(F)cc1)NCc1ccco1` reads 4.03%.
For `Cc1ccc(C)c(N2CCN(C(=O)c3ccc(CSc4nc5ccncc5[nH]4)cc3)CC2)c1`, the inhibition was -6.94%.
Regarding `CC(=O)Cc1nsc(NC(=O)c2ccc(COc3ccccc3)o2)n1`, the inhibition was 26.3% (active).
As for `CCOc1ccc(CCNC(=O)Cc2nn[nH]n2)cc1OCC`, the inhibition was -2.11%.
In the case of `O=c1c(-c2ccc3c(c2)OCCO3)coc2cc(O)cc(O)c12` it was 13.2%; in that of `O=C(COc1ccc(Cl)cc1)NNC(=O)C(=O)N1CCCCC1`, 32.2%.
Turning to `Nc1nc(NC(=O)c2ccccc2Cl)nn1-c1ccccc1`, the inhibition was -0.99%.
Turning to `CSc1nc2ncc(-c3ccsc3)c(N)n2n1`, the inhibition is 7.33%.
The result for `O=C(COc1ccccc1[N+](=O)[O-])Nc1ccc(Br)cc1` reads -3.79%; that for `C/C(=N/OCO/N=C(\C)c1ccccc1F)c1ccccc1F`, 1.08%.
In the case of `CCOc1ccc2nc(NC(=O)CSc3ccc(Cl)cc3)sc2c1` it was 2.68%; in that of `CN1C(=O)/C(=N/OC(=O)c2ccccc2)c2ccccc21`, -0.99%.
Take `COC(CNC(=O)C1CCCCC1C(=O)O)OC` (stereo not given): the inhibition was -2.33%.
`O=C(C(=O)N1CCCc2ccccc21)c1cn(CC(=O)N2CCOCC2)c2ccccc12`: the inhibition was 1.02%.
In the case of `CCOC(=O)C1=C(O)C(=O)N(c2ccc(S(N)(=O)=O)cc2)C1c1ccc(Br)cc1` (stereo not given), the inhibition is 0.8%.
The result for `COc1ccc(-n2c(COc3cccc4cccnc34)nnc2SCC(=O)O)cc1` reads -1.59%.
